Data as given in PubChem BioAssay AID588473 (Sanford-Burnham Center for Chemical Genomics, 2011).
Among all 350,000 compounds or so, about 1,600 (0.46%) were called active. Only a selection was taken, and actives are over-represented in it overall. Values without a mark were called inactive.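 Rule for the calls: active = activation of at least 50%, plus an integration ratio under a set limit after plate pattern correction; inactive = the rest.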

tested on: CRF-binding protein / CRF receptor 2 complex (human); assay: agonists of CRF-BP/CRF-R2 complex, primary screen, cell-based, HEK293, calcium dye fluorescence, uHTS (AID 588473); conditions: calcium dye fluorescence (FLIPR), at 13.2 µM, active compounds read high, percent of saturating CRF peptide response;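 note: plate controls were neutral control wells without compound for no effect and CRF at EC100 for full effect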

Compared with `C=CCOc1cccc(C2C(C(=O)c3ccc(C)o3)=C(O)C(=O)N2CCN2CCOCC2)c1` (centres undefined), `CSc1cccc(NC(=O)CN2C(=O)COc3ccc(S(=O)(=O)N4CCOCC4)cc32)c1` is lower in activation: 0.15% for the first, -1.06% for the second.

Going from `CCCc1c(C(=O)N/N=C(\C)CCc2ccc(OC)cc2)nnn1-c1nonc1N` to `CCNc1nc(Oc2ccc(C(=O)OC)cc2)nc(N2CCOCC2)n1`, the activation rises from -0.36% to 1.34%.

Compared with `CCC(C)(C)NC(=O)/C=C/c1cc(OC)c(OC)c(S(=O)(=O)N2CCc3ccccc32)c1`, `COc1ccc(C(=O)OCC(=O)NCC2CCCCC2)cc1S(=O)(=O)N1CCCc2ccccc21` is lower in activation: 3.27% for the first, 1.36% for the second.

Going from `CC(OC(=O)CN1C(=O)C2CCCCC2C1=O)C(=O)Nc1ncc(Cl)cc1Cl` (centres undefined) to `CCC1SC(CC)C(=O)N(CC(=O)NC2CCCCC2)C1=O` (centres undefined), the activation falls from 0.41% to -0.56%.

Compared with `Cc1ccccc1NC(=O)C(C)c1ccc(-c2ccccc2)c(F)c1` (centres undefined), `CSc1ccccc1NC(=O)C(C)N1C(=O)c2ccccc2S1(=O)=O` (centres undefined) is lower in activation: 1.53% for the first, 1.1% for the second.

First: CC1CC(NC(=O)/C(C#N)=C/c2ccc[nH]2)CC(C)(C)C1 (centres undefined)
Second: Cc1cccn2c(=O)c(/C=C(\C#N)C(N)=O)c(N3CCCCCC3)nc12
The activation of the first is higher: 2.1% for the first, -2.5% for the second.

Compared with `CCOC(=O)c1c(NC(C)=O)sc2c(O)c(Br)ccc12`, `CC(=O)NC(=S)NNC(=O)c1ccc(Br)cc1` is lower in activation: 1.34% for the first, -4.92% for the second.

Compared with `NC(N)=Nc1nc2ccc(Br)cc2c(=O)[nH]1`, `NC(=O)c1cc(-c2cccnc2)nc2ccc(Br)cc12` is higher in activation: -1.35% for the first, -0.32% for the second.

Compared with `CC1Sc2ccc(S(=O)(=O)CCC(=O)NCc3ccccc3Cl)cc2NC1=O` (centres undefined), `O=C(O)c1ccc(S(=O)(=O)c2ccccc2)s1` is higher in activation: -3.65% for the first, 0.6% for the second.

Going from `COc1ccc(C)cc1N(CC(=O)N1CCCC1)S(=O)(=O)c1ccccc1` to `COc1ccc(N(CC(=O)N2CCCCCC2)S(=O)(=O)c2ccccc2)cc1`, the activation rises from -0.01% to 0.06%.

First: O=C(CCc1ccccc1)NNC(=O)COc1ccc(Cl)cc1
Second: CCOc1ccccc1NC(=S)NC(=O)CCc1ccccc1
The activation of the first is lower: -0.46% for the first, 0.36% for the second.

Compared with `COc1ccc(C(=O)NC(=S)NC2CCCCC2)cc1`, `CC(C)NS(=O)(=O)c1ccc(NC(=O)C2CCCCC2)cc1` is higher in activation: 1.07% for the first, 1.98% for the second.

Going from `CCN(Cc1ccncc1)C(=S)Nc1ccccc1C` to `CC(C)c1ccc(NC(=O)Cn2ncc3ccccc32)cc1`, the activation falls from -0.24% to -4.37%.

Going from `COCCCNC(=S)N(CCN(C)C)Cc1cc2cc3c(cc2[nH]c1=O)OCCO3` to `O=C(Nc1ccc2c(c1)OCCO2)C1CCCC1`, the activation falls from 0.16% to -0.49%.

Going from `CC(=O)NC(CC(=O)Nc1nccs1)c1ccccc1` (centres undefined) to `CC(NC(=O)Nc1ccccc1)c1ccccc1` (centres undefined), the activation falls from 2.22% to -0.98%.

Compared with `O=C(Nc1ccccc1C(F)(F)F)N1CCCC1c1cccnc1` (centres undefined), `COc1ccccc1CNC(=O)C1CCCN(S(=O)(=O)c2cccc3cccnc23)C1` (centres undefined) is lower in activation: 0.09% for the first, -0.51% for the second.

First: Cc1ccc(NC(=O)CSc2nc(=O)n(CCN(C)C)c3c2CCCC3)c(C)c1
Second: COc1ccc(CN2CCn3ncc(C(=O)Nc4ccc(Cl)cc4Cl)c3C2=O)cc1
The activation of the first is lower: -0.4% for the first, 1.96% for the second.

Compared with `CCOC(=O)Cc1c(C)nc2c(C#N)c(C)nn2c1C`, `Cc1nn(C(C)(C)C)c(OC(=O)CC(C)C)c1S(=O)(=O)c1ccccc1` is higher in activation: -2.38% for the first, 4.7% for the second.

Going from `O=C(NCCc1ccccc1Cl)C1CCC(=O)N(CCCc2ccccc2)C1` (centres undefined) to `CCOC(=O)[C@H]1[C@H]2COc3ccccc3[C@@H]2N2C(=O)CN(Cc3ccccc3)C(=O)[C@@]12C`, the activation rises from -1.43% to -0.27%.

Compared with `C/C(=N\NC(=O)c1cc2c(s1)CCC(C)C2)c1cccnc1` (centres undefined), `COc1ccc2c(c1)SC(C)CC2=O` (centres undefined) is lower in activation: -0.26% for the first, -0.7% for the second.

Going from `CN(C(=O)COC(=O)c1ccc(Br)o1)c1c(N)n(Cc2ccccc2)c(=O)[nH]c1=O` to `Nc1cc(=O)n(Cc2ccccc2)c(=O)n1Cc1ccccc1`, the activation falls from 1.22% to -0.25%.

Going from `CCCS(=O)(=O)N1CCCC(C(=O)NCCN2CCCCC2C)C1` (centres undefined) to `CCC(=O)N1CCc2cc(Br)c(S(=O)(=O)NCCN3CCCCC3CC)cc21` (centres undefined), the activation falls from 2.69% to -1.55%.

Compared with `COc1cccc(C=CC(=O)C=CC=Cc2ccccc2)c1`, `COc1ccc2c(c1)C(=O)CC(c1ccccc1)O2` (centres undefined) is lower in activation: 3.04% for the first, -2.49% for the second.

Compared with `O=C(O)/C=C/c1ccc(S(=O)(=O)N2CCCCCC2)cc1`, `O=C(COc1ccc(S(=O)(=O)N2CCCC2)cc1[N+](=O)[O-])N1CCCCC1` is higher in activation: -6.06% for the first, -0.47% for the second.

Compared with `Cc1cc(Cl)ccc1C(=O)C1CCCN(C(=O)c2ccc3c(c2)OCO3)C1` (centres undefined), `Cc1cccn2c(=O)c(/C=C(\C#N)S(=O)(=O)c3ccc(Cl)cc3)c(N3CCC(C(N)=O)CC3)nc12` is higher in activation: -0.83% for the first, 9.75% for the second.

Compared with `CC1(C)Cc2c(sc(NC(=O)C(=O)NCC3CCCO3)c2C(=O)O)CO1` (centres undefined), `CC(=O)NC12CC3CC(C1)CC(C(=O)N1CCN(S(=O)(=O)c4cccs4)CC1)(C3)C2` is lower in activation: 1.19% for the first, -0.5% for the second.

First: O=S(=O)(Nc1ccccc1N1CCOCC1)c1ccc(Cl)s1
Second: O=C(Nc1cccc(Cl)c1)Nc1ccccc1NS(=O)(=O)c1cccs1
The activation of the first is lower: 0.68% for the first, 38.9% for the second.

Going from `COc1ccc(-n2c(-c3ccc(Cl)cc3)n[nH]c2=S)c(OC)c1` to `COc1ccc(Cl)cc1-n1c(=S)sc2c(=O)n(-c3ccc(F)cc3)c(SCC(=O)O)nc21`, the activation rises from -2.26% to -1.84%.

Going from `COc1cc(OC)c(-n2c(C)cc(C=O)c2C)cc1Cl` to `Cc1cc2c(cc1C)[n+](C)cn2CC(O)COCC1CC=CCC1` (centres undefined), the activation falls from 0.85% to 0.16%.

Compared with `COc1ccc(NC(=O)N(C)C[C@H]2Oc3ncc(C#C[C@@H](C)O)cc3C(=O)N([C@H](C)CO)C[C@H]2C)cc1`, `C[C@H]1CN([C@@H](C)CO)C(=O)Cc2cc(NC(=O)Cc3ccccc3)ccc2O[C@H]1CN(C)S(=O)(=O)c1cccs1` is lower in activation: 5.65% for the first, 0.76% for the second.

Compared with `N#Cc1cccc(CSc2ncnc(N)n2)c1`, `COc1ccccc1-c1nnc(-c2ccc(F)cc2)o1` is higher in activation: -1.54% for the first, 0.06% for the second.

First: CCc1ccc(CN(C)C(=O)CCc2nnc(-c3ccc(-c4ccccc4)cc3)o2)nc1
Second: CCCN(CCC)c1ccc(C(O)c2nnc(-c3ccccc3)o2)cc1 (centres undefined)
The activation of the first is lower: -0.63% for the first, -0.49% for the second.

Going from `Cc1cccc2c1-c1sc(C(=O)NCCCN3CCc4ccccc4C3)cc1CO2` to `O=C(CCN1C(=O)c2ccccc2C1=O)Nc1cccc(F)c1`, the activation falls from 3.21% to -0.06%.

First: Cc1c(NC(=O)c2coc(=O)c(Br)c2)c(=O)n(-c2ccccc2)n1C
Second: Cc1ccc(N2C(=O)CC(Nc3cccc4ccccc34)C2=O)cc1 (centres undefined)
The activation of the first is lower: -1.21% for the first, 0.15% for the second.

Compared with `CC(C)[C@H](NC(=O)N1c2ccccc2NC(=O)[C@@H]1C(C)C)C(=O)N[C@H](C(=O)O)c1ccccc1`, `O=C(N/N=C/c1cc(Br)c(O)c([N+](=O)[O-])c1)C(O)(c1ccccc1)c1ccccc1` is lower in activation: 0.51% for the first, -0.94% for the second.

Going from `COc1ccc(SCCN2CCN(CC(C)C)CCC2=O)cc1` to `CCNC(=S)N1CCN(S(=O)(=O)c2ccc(Cl)s2)CC1`, the activation rises from -0.91% to 3.39%.

Compared with `COC(=O)C(C)Oc1ccc2c(-c3cccc([N+](=O)[O-])c3)cc(=O)oc2c1` (centres undefined), `c1ccc(C(=NNc2nc3ccccc3s2)c2ccccn2)cc1` is higher in activation: -3.43% for the first, 5.4% for the second.

For `COc1cc(C)c(C)cc1S(=O)(=O)N1CCCc2ccccc21`, the activation was 53.4% (active).
`O=c1c2cc(Br)ccc2nc(-c2cccc(Cl)c2)n1O` was tested, and the activation was 66.9% (active).
`COc1ccccc1N(CC(=O)N1CCCCC1)S(=O)(=O)c1ccccc1` was tested, and the activation was 59.4% (active).
For `Nc1c(C(=O)c2cccs2)sc2nsc(SCCN3CCCCC3)c12`, the activation was 147% (active).
`COc1ccc(C(=O)NC(=S)NNC(=O)CCc2ccccc2)cc1` was tested, and the activation was 68.5% (active).
In the case of `COc1ccc(C(=O)NNC(=S)NC(=O)c2ccccc2)cc1`, the activation is reported as 123% (active).
With `Cc1cc2nc3c(=O)n(Cc4ccccc4)c(=O)[nH]c3nc2cc1N` the activation was 89.5% (active).
In the case of `O=C(/C=C(O)/C=C/c1ccc(O)cc1)/C=C/c1ccc(O)cc1`, the activation is reported as 123% (active).
`COc1cc(NC(=O)c2ccccc2NS(=O)(=O)c2ccc(Cl)s2)cc(OC)c1` was tested, and the activation was 59.3% (active).
With `COc1cc(OC)c(-n2cc(-c3ccc(Cl)cc3)[nH]c2=O)cc1Cl` the activation was 180% (active).
With `CCC(C(=O)Nc1ccc(C(C)C)cc1)c1ccccc1` (centres undefined) the activation was 84.3% (active).
In the case of `O=C(O)c1ccc(NC(=O)C2CCCCC2)cc1`, the activation is reported as 51.5% (active).
With `CCCCCCc1cc2cc(-c3nnc(-c4ccccc4)o3)c(=O)oc2cc1O` the activation was 269% (active).
In the case of `CCOC(=O)CC1C(=O)NCCN1c1nc2c(C)cccn2c(=O)c1/C=C1\SC(=S)N(C(C)CC)C1=O` (centres undefined), the activation is reported as 177% (active).
`O=C(Nc1cccc(F)c1)c1coc(=O)c(Br)c1` was tested, and the activation was 67% (active).
In the case of `CCN1/C(=C\c2ccc3ccccc3[n+]2CC)Sc2cc(C)ccc21`, the activation is reported as 200% (active).
For `CCN1/C(=C/c2ccc3ccc(C)cc3[n+]2CC)Sc2ccccc21`, the activation was 143% (active).
For `O=[N+]([O-])c1cc(Br)c(O)c(/C=N/Nc2nc3ccccc3s2)c1`, the activation was 82.8% (active).
With `CC(=O)Nc1ccccc1Sc1ccc2c3c(cccc13)C(=O)N(c1ccc(C)cc1)C2=O` the activation was 87.7% (active).
`COc1ccc2c(c1)OC(O)(C(F)(F)C(F)F)CC2=O` (centres undefined) was tested, and the activation was 66.2% (active).
